Data on 16 molecules can be found in PubChem BioAssay (NCATS).

Inconclusive results are not listed. Entries that show only a call come without a potency. Active and inactive are the calls of the source. The call rests on the fitted dose curve; in most records, active means well fitted inhibition curve with a large enough effect; inconclusive means small, poorly fitted or top-dose-only effect; inactive means no such curve, though single readings can be large or run the other way.

The nature of this assay: qHTS assay for measurement of the activity of small molecule inhibitors on Zika virus induced Caspase-3 activity in human iPSC derived neural progenitor cells (hNPCs) (AID 1224857). Further: nearly all actives have a fitted effect of over 65% in size. The method in brief:
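Caspase-3/7 induction by a 6-hour ZIKV infection was quantified with a luminescent Caspase-Glo 3/7 reagent incubated 30 minutes at room temperature. Compounds were preincubated with hNPCs for 1 hour; inhibition was calculated against uninfected and infected control wells.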
On the technique in general: In qHTS, concentration-response curves come from the screen itself.

For `CCCC(CCC)C(=O)OC1CC2CCC(C1)[N+]2(C)C` (stereo unspecified), the Potency result is “inactive”.

With `CO[C@H]1O[C@@H]2O[C@]3(C)CC[C@@H]4[C@@H](C)CC[C@H]([C@H]1C)[C@]24OO3`, the Potency result was “inactive”. For `Cc1cn([C@H]2CC(N=[N+]=[N-])[C@@H](CO)O2)c(=O)[nH]c1=O` (stereo partly specified) the value was “inactive”; for `C[C@H](Cc1ccccc1)Nc1ncnc2c1ncn2[C@@H]1O[C@H](CO)C(O)[C@H]1O` (stereo partly specified), “inactive”; for `OC[C@H]1O[C@@H](n2cnc3c(NC4CCCC4)ncnc32)[C@H](O)C1O` (stereo partly specified), “inactive”.

On to `COC(=O)C1=C(C)NC(C)=C(C(=O)OC)C1c1cccc(NC(=O)NCCCN2CCC(c3cccc(OC)c3)CC2)c1`, for which the Potency result was “inactive”. In the case of `Nc1ccn([C@@H]2O[C@H](CO)[C@@H](O)[C@@H]2O)c(=O)n1`, the Potency entry was “inactive”. In the case of `Brc1cc2c(cc1[C@H]1Nc3ccccc3[C@H]3C=CC[C@H]31)OCO2` it was “inactive”. For `NS(=O)(=O)c1ccc(-n2nc(C(F)(F)F)cc2-c2ccc(Cl)cc2)cc1` the value was “inactive”; for `CC(C)(NS(=O)(=O)c1ccc(Oc2ccc(F)cc2)cc1)C(=O)NO`, “inactive”; for `Cc1c(N)c(=O)n(-c2ccccc2)n1C`, “inactive”. In the case of `CNC(=O)[C@H]1O[C@@H](n2cnc3c(NCc4ccc(N)cc4)ncnc32)[C@H](O)C1O` (stereo partly specified) it was “inactive”. Consider `COc1cc(OC)cc(-c2cc3cnc(N)nc3nc2NC(=O)NC(C)(C)C)c1`, for which the Potency result is “inactive”. Take `Fc1ccc2[nH]c(CN3CCN(c4ccccn4)CC3)cc2c1`: the Potency entry is “inactive”. In the case of `C=C[C@H]1CN2CC[C@@H]1C[C@H]2[C@H](O)c1ccnc2ccc(OC)cc12` it was “inactive”. For `COc1ccc(/C=C2\COc3ccc(C)cc3C2=O)cc1O` the value was “inactive”.
